# Bioassay records deposited in PubChem BioAssay by NMMLSC.
# CIT2 TOR yeast: modulators of TOR pathway CIT2-GFP in S. cerevisiae; S. cerevisiae CIT2-GFP strain, flow cytometry, 3 h; 100 means same as DMSO wells; GFP response vs DMSO, % at 10 µM; hit rate 0.065% among 320,000; AID 2029;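 active = GFP response relative to DMSO above a set limit, near the screen mean plus 3 SD, cut at about 150% in these data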;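 also: ratio of well median GFP fluorescence to mean of DMSO wells on the plate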
# AGP1-GFP MLPCN: yeast TOR pathway AGP1-GFP modulation; S. cerevisiae AGP1-GFP multiplex flow cytometry, 3 h; GFP as percent of DMSO wells; GFP response vs DMSO, % at 10 µM; hit rate 0.02% among 320,000;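 active = GFP response relative to DMSO above a set limit, near screen average plus 3 SD, cut at about 150% in these data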;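 also: median GFP channel fluorescence of the gated AGP1 strain per well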
# RPL19A-GFP yeast: modulators of TOR pathway RPL19A-GFP in S. cerevisiae | S. cerevisiae RPL19A-GFP strain, flow cytometry, 3 h; active compounds read low | percent response vs DMSO, % at 10 µM | hit rate 0.3% among 330,000 | AID 2025;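 active = percent response vs DMSO below 50%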;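 also: median channel GFP fluorescence of the barcoded RPL19A-GFP strain; ratio of sample median GFP to plate DMSO average so 100% = DMSO; lower means less RPL19A-GFP as with rapamycin TOR inhibition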
# MEP2-GFP yeast: alters MEP2-GFP fluorescence in TOR pathway yeast screen; S. cerevisiae MEP2-GFP strain, flow cytometry GFP, 3 h; 100% = DMSO control level; GFP response vs DMSO, % at 10 µM; hit rate 0.51% among 330,000; AID 2016;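 active = GFP response versus DMSO above a set limit, roughly screen mean plus 3 SD, cut at about 180% in these data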;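 also: median GFP fluorescence of the barcode-gated MEP2-GFP cells per well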
# LAP4-GFP MLPCN: modulators of TOR pathway LAP4-GFP in S. cerevisiae | S. cerevisiae LAP4-GFP multiplex, flow cytometry GFP, 3 h; median GFP as percent of DMSO wells | hit rate 0.34% among 320,000 | AID 2023 | GFP response vs DMSO, % at 10 µM;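 active = GFP response vs DMSO above a set limit, about the screen mean plus 3 SD, cut at about 150% in these data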
# LAP4 cherry2: yeast LAP4-GFP modulation, second cherry pick. GFP response vs DMSO, % at 10 µM. AID 2621. shares compounds with LAP4-GFP MLPCN. hit rate 20% among 590. S. cerevisiae LAP4-GFP strain, flow cytometry GFP, 3 h;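 active = GFP signal as percent of the solvent control above about 150%, meaning raised reporter expression, limit read from the data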;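 also: ratio of well median GFP fluorescence to plate DMSO mean so 100% = DMSO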
# MEP2 cherry2: yeast MEP2-GFP modulation, second cherry pick; GFP response vs DMSO, % at 10 µM; S. cerevisiae MEP2-GFP strain, flow cytometry GFP, 3 h; shares compounds with LAP4-GFP MLPCN; AID 2622; hit rate 10% among 590;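 active = GFP signal above 150% of the solvent control wells, that is a rise of more than half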;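 also: median channel GFP fluorescence of all gated yeast cells per well; ratio of median GFP to plate DMSO average so 100% = DMSO level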
# RPL19A GFP CP2: yeast RPL19A-GFP TOR reporter modulation, second cherry pick. GFP response vs DMSO, % at 10 µM. hit rate 3% among 590. shares compounds with LAP4-GFP MLPCN. S. cerevisiae RPL19A-GFP strain, flow cytometry GFP, 3 h; active compounds read low; 100% means same as DMSO wells;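 active = under 65% GFP response relative to DMSO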;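 also: median GFP channel fluorescence per well over the all cells gate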
# CIT2 GFP CP2: reconfirmed modulator of CIT2-GFP TOR reporter in yeast. shares compounds with LAP4-GFP MLPCN. S. cerevisiae CIT2-GFP strain, flow cytometry GFP, 3 h; DMSO control wells read 100%. GFP response vs DMSO, % at 10 µM. hit rate 8% among 590. AID 2624;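 active = GFP response vs DMSO above about 150%, limit read from the data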;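 also: median green fluorescence per well over all gated yeast cells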
# AGP1-GFP pick2: reconfirmed modulator of AGP1-GFP TOR reporter in yeast. S. cerevisiae AGP1-GFP strain, flow cytometry GFP, 3 h. 590 tested, under 10 active. shares compounds with LAP4-GFP MLPCN. percent response vs DMSO, % at 10 µM;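 active = over 150 percent of DMSO response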;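 also: median GFP channel fluorescence over all cells without mother daughter split; sample median GFP divided by mean DMSO control so 100% equals DMSO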
# s288c autofluor: compound is autofluorescent in yeast s288c cells; shares compounds with LAP4-GFP MLPCN; S. cerevisiae s288c, 520 nm autofluorescence, flow cytometry, 3 h; active compounds read high; zero means same as solvent-only cells; fluorescence change (kMESF span) at 33 µM; 610 tested, under 10 active;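 active = fluorescence span over the dose series, or activity score, above about 33, limit read from the data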
# * = called active by the depositor; ? = inconclusive; . = no result shown. Shown are actives, neighbours in structure and some others; about 0.93% of the full set was active somewhere.
SMILES,CIT2 TOR yeast,AGP1-GFP MLPCN,RPL19A-GFP yeast,MEP2-GFP yeast,LAP4-GFP MLPCN,LAP4 cherry2,MEP2 cherry2,RPL19A GFP CP2,CIT2 GFP CP2,AGP1-GFP pick2,others
O=C(CN(Cc1ccco1)Cc1ccco1)Nc1cc(S(=O)(=O)N2CCCCC2)ccc1Cl,88.8,95.6,96.2,96.4,97.8,.,.,.,.,.,
Cc1c(C)c2ccc(Oc3ccc([N+](=O)[O-])cc3C(F)(F)F)c(C)c2oc1=O,92.1,102.3,101.0,106.3,101.0,101.0,104.8,102.5,102.9,100.5,s288c autofluor=0.1
CC(=O)NCC1CCCN(Cc2cn(-c3ccccc3)nc2-c2ccc3c(c2)OCO3)C1 (stereo not given),91.3,116.8,81.0,112.2,192.4*,96.2,96.1,100.0,111.2,99.0,
CCSc1nnc2ccc(-c3ccc(OC)c(OC)c3)nn12,150.6*,111.3,96.8,97.1,88.8,88.2,108.3,107.5,111.2,98.3,
O=C(Oc1ccnc2cc(Cl)ccc12)N1CCOCC1,103.5,95.2,101.0,108.3,99.2,100.0,98.2,98.5,97.2,98.8,s288c autofluor=0
N#Cc1ccc(CN2CCN(C(=O)c3cc(Cl)c4c(c3)OCCO4)CC2)cc1,94.3,102.3,98.8,100.5,108.6,.,.,.,.,.,
Cn1c(=O)c(C(=O)NNC(=O)c2ccc(Br)cc2)c(O)c2ccccc21,90.4,72.3,63.6,127.7,127.0,161.5*,164.7*,79.4,81.4,85.6,s288c autofluor=2.5
Cc1ccc(NC(=O)C2C3C=CC4(O3)C2C(=O)N(CCN2CCOCC2)C4C(=O)NC2CCCCC2)cc1C (stereo not given),98.7,106.5,104.6,100.3,98.2,.,.,.,.,.,
Cn1nc(C(=O)N2CCN(c3ccc([N+](=O)[O-])cc3)CC2)c2c1-c1ccccc1S(=O)(=O)C2,98.7,93.6,95.3,93.1,94.9,.,.,.,.,.,
COC(=O)CSc1ccc(S(=O)(=O)N2CCCCCC2)cc1[N+](=O)[O-],85.5,96.7,110.7,97.5,91.9,.,.,.,.,.,
O=C(NCCC1CCCCN1S(=O)(=O)c1ccc(Cl)cc1)C(=O)NCCN1CCOCC1 (stereo not given),92.4,95.0,90.5,97.6,90.8,.,.,.,.,.,
COc1ccc(C2=CC3=C(Br)C(=O)C(C)(O)C(=O)C3=CO2)cc1 (stereo not given),56.9,13.5,41.5*,116.8,97.8,125.2,150.2*,33.8*,159.9*,24.0,s288c autofluor=3.24
CSc1ccccc1NC(=O)C1=COCCO1,104.0,85.2,115.6,110.8,74.7,.,.,.,.,.,
Cn1c(SCC(=O)NCc2ccccc2)ncc(C(=O)Nc2ccccc2)c1=O,98.9,98.2,103.3,106.0,93.8,.,.,.,.,.,
O=C(NCCCN1CCOCC1)c1cc(-c2ccc(Cl)s2)nc2ccccc12,96.5,95.8,104.3,107.6,109.9,.,.,.,.,.,
CSc1nc(Cc2ccc(Cl)cc2)nc2ccccc12,82.5,100.9,78.3,97.6,161.4*,100.2,104.8,99.7,104.3,96.7,
CCOc1ccccc1/C=c1\sc2ncnn2c1=O,67.6,65.8,97.4,86.7,274.8*,226.4*,111.8,108.3,109.9,89.0,s288c autofluor=0.91
Cc1ccc(S(=O)(=O)NCC(=O)NNC(=O)c2ccccc2Cl)cc1C,80.0,89.6,90.2,90.7,85.4,.,.,.,.,.,
COc1ccc(Cl)cc1C(Nc1cccnc1)c1ccc2cccnc2c1O (stereo not given),89.9,106.4,85.1,99.3,191.7*,.,.,.,.,.,s288c autofluor=1
O=[N+]([O-])c1ccc(-c2cn3nc(-c4ccccc4)c(-c4ccccc4)nc3n2)cc1,118.6,50.4,105.1,260.9*,170.7*,.,.,.,.,.,s288c autofluor=3.13
Nc1ccc(C(=O)N/N=C\C=C\c2ccc([N+](=O)[O-])cc2)cc1,93.5,?,84.1,?,75.8,.,.,.,.,.,
N#Cc1cccc(Oc2ccc(-c3cnc4ccccc4n3)cc2)c1C#N,97.1,115.6,110.7,104.8,111.5,.,.,.,.,.,
O=[N+]([O-])c1cccnc1S(=O)(=O)c1ccccc1,102.1,103.6,97.5,96.1,127.8,.,.,.,.,.,
CCC(=O)c1c(NCCc2ccccc2)cc(C)oc1=O,109.1,110.4,112.1,108.5,102.0,.,.,.,.,.,
N#CC1(NC(=O)CN2C(=O)NC(Cc3c[nH]c4ccccc34)C2=O)CCCCC1 (stereo not given),105.1,100.8,100.8,100.1,92.5,.,.,.,.,.,
SMILES,CIT2 TOR yeast,AGP1-GFP MLPCN,RPL19A-GFP yeast,MEP2-GFP yeast,LAP4-GFP MLPCN,LAP4 cherry2,MEP2 cherry2,RPL19A GFP CP2,CIT2 GFP CP2,AGP1-GFP pick2,others
Brc1ccc(-c2ccc(C3Nc4cccc5cccc(c45)N3)o2)cc1,71.9,94.1,92.8,90.1,155.0*,126.9,106.5,90.6,87.1,92.3,
CCCc1cc(=O)oc2cc(C)cc(OCC(=O)NC3CC3)c12,105.6,16.2,51.3,142.3,89.9,98.2,99.6,98.9,104.3,98.5,s288c autofluor=0.1
Cc1ccc(Nc2ccc(-n3ccnc3)nn2)cc1C,79.5,30.3,53.2,156.5,96.6,103.2,103.1,100.6,100.1,96.7,
CC1(C)CC2(C)OC(=N)C1(C#N)C2(C#N)C#N (stereo not given),97.2,103.4,99.1,106.9,107.2,.,.,.,.,.,
CN(C(=O)COC(=O)c1cc(S(=O)(=O)N2CCOCC2)ccc1Cl)C1CCS(=O)(=O)C1 (stereo not given),94.2,108.6,105.0,100.4,107.9,.,.,.,.,.,
O=C(COC(=O)c1ccc2ccccc2c1O)NCC(F)(F)F,111.9,106.8,116.6,109.6,112.4,.,.,.,.,.,
COCCNc1nc(C)cc(-c2cc(C(=O)NCc3ccccc3)on2)n1,117.6,119.7,70.4,355.8*,229.5*,101.0,101.5,99.0,100.7,98.4,
CCOC(=O)C1=C(O)c2ccccc2C(=O)/C1=C\c1ccc(C)cc1,80.1,72.3,81.6,111.4,185.6*,186.5*,221.3*,100.0,161.7*,93.1,s288c autofluor=41.3*
COc1ccc(C(C(=O)NC2CCCC2)N(Cc2cccnc2)C(=O)c2snc(C(N)=O)c2N)cc1OC (stereo not given),101.3,102.7,105.5,108.1,94.5,.,.,.,.,.,
